From PubChem BioAssay

Biological target: Neurogenic locus notch homolog protein 3 (Homo sapiens) (UniProt Q9UM47)
Experiment: NOTCH3 binders on small-molecule microarray, primary screen, biochemical, 635/667 nm fluorescence (AID 1096)
Settings: NOTCH3 binding, 635 nm fluorescence, higher = more signal

Neurogenic locus notch homolog protein 3 (Homo sapiens), sequence (Q9UM47 whole entry, looked up): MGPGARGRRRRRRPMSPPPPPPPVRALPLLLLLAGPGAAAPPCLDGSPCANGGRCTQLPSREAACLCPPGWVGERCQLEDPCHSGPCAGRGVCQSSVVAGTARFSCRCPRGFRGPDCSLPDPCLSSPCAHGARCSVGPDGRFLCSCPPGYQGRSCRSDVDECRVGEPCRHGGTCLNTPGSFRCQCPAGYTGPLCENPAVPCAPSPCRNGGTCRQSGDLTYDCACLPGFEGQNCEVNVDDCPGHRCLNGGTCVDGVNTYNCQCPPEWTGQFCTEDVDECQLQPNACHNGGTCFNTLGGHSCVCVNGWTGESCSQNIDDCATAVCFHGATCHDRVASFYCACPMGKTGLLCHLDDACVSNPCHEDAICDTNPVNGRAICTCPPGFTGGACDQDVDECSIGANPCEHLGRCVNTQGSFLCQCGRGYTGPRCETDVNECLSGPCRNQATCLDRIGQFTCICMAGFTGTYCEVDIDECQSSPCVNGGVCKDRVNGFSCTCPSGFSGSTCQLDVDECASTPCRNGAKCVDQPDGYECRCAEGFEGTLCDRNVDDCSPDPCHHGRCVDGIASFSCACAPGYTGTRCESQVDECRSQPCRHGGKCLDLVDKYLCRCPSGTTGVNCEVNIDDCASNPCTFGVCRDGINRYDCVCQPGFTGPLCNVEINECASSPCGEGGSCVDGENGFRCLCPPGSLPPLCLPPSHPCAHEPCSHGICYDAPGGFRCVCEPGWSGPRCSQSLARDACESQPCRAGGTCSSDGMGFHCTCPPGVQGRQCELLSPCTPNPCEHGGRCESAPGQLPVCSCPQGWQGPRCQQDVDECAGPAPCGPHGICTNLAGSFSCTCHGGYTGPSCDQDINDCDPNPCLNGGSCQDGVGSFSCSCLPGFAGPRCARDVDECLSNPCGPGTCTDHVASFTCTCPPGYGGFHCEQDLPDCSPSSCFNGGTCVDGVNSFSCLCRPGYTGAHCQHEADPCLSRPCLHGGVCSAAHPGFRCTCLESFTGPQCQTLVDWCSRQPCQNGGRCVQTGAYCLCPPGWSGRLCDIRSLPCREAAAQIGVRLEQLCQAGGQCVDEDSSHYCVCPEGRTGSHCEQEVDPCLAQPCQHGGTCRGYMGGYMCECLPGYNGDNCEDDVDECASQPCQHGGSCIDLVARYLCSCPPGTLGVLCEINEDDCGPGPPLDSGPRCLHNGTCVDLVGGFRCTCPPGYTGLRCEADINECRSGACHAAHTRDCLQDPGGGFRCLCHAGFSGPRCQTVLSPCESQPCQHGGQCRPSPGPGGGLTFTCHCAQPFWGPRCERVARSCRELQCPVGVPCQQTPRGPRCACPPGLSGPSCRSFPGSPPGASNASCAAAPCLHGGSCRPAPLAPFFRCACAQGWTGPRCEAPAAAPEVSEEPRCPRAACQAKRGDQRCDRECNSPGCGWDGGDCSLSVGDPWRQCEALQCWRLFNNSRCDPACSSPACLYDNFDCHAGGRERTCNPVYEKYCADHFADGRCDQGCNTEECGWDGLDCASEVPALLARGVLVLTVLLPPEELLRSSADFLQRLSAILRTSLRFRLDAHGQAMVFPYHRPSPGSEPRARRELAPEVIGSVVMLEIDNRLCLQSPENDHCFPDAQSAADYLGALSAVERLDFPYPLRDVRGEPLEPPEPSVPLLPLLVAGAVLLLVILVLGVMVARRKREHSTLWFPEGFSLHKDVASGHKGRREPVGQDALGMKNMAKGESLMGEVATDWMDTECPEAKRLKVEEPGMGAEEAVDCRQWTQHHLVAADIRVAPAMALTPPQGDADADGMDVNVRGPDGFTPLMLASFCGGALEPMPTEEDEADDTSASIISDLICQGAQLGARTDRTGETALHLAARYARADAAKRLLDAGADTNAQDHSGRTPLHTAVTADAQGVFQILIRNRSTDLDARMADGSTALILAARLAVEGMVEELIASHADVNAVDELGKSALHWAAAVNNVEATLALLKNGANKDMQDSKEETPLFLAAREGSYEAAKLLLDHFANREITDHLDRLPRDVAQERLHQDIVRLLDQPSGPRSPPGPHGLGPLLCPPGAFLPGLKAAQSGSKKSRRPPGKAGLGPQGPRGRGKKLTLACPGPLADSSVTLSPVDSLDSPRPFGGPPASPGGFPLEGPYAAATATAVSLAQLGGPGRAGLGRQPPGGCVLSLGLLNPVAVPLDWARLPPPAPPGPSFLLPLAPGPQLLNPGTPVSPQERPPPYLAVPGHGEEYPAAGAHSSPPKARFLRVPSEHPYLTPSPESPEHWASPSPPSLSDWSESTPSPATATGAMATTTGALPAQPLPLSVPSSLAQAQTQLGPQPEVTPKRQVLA

| SMILES | composite z-score |
| --- | --- |
| O=C1C2C=CC(C(O)c3ccc([N+](=O)[O-])cc3)N(Nc3ccccc3)C2C(=O)N1c1ccccc1 (stereo not given) | 1.03 |
| CC(=O)NCCCC[C@@H]1NC(=O)[C@H]2C[C@@H](C(=O)NCCCCCC[N+](C)(C)C)[C@@H](c3ccc(O)cc3)N2C1=O | 0.702 |
| CCCC[C@H]1OB(O)C[C@H]2C1=C(COC)C[C@H]1C(=O)C=CC(=O)[C@H]12 | 0.936 |
| C[C@@H](OCc1ccccc1)C1NC(=O)[C@@]23C(=O)N[C@@H](Cc4ccccc4)C2[C@H](C)[C@@]2(C)O[C@H]2C3/C=C/C/C=C\CNC(=O)[C@H](Cc2ccccc2)NC1=O (stereo not given in full) | 0.655 |
| C=CCC(OC(C)=O)[C@@H]1[C@@H](N(Cc2ccc(-c3cccc(C(F)(F)F)c3)o2)C(=O)c2cccc3ccccc23)c2cc(OCCCO)ccc2N1C(=O)c1ccc2ccccc2c1 (stereo not given in full) | -0.1 |
| COCCn1c(C(=O)N2CCCC2)cc2c1C[C@H]1CN(C(=O)c3ccccc3)[C@@](Cc3ccccc3)(C(=O)OC)[C@@H]21 | 0.805 |
| C=CC[C@@]12N=C(c3ccc(OCCCO)cc3)O[C@@H]1c1ccccc1N(Cc1ccccc1)C2=O | 1.08 |
| C[C@]1(C(=O)NCC(F)(F)F)c2ccccc2C(=O)N(Cc2ccc(OC(F)(F)F)cc2)[C@H]1c1ccc(CO)cc1 | -0.464 |
| O=C1N(CCS(=O)(=O)c2ccccc2)c2ccccc2[C@@H]2OC(c3ccc(OCCCO)cc3)=N[C@]12CCS(=O)(=O)c1ccccc1 | 1.14 |
| CN(C)CCCC[C@@H]1NC(=O)[C@@H]2C[C@H](C(=O)NCCCCCCNC(=O)CS)[C@H](c3cccc(OCCO)c3)N2C1=O | 0.131 |
| [N-]=[N+]=Nc1ccccc1[C@@H]1OC(c2ccc(OCCCO)cc2)=N[C@]1(Cc1ccccc1)C(N)=O | 0.383 |
| C=CC[C@]1(C(=O)N(C)C)COC(c2ccc(OCCCO)cc2)=N1 | -0.338 |
| O=C1O[C@@H](c2ccccc2)[C@@H](c2ccccc2)N2[C@@H](c3ccc(O)cc3)[C@]3(C(=O)Nc4ccc(C#CC5=CCCCC5)cc43)[C@@H](C(=O)N3CCCCCCC3)[C@H]12 | 1.02 |
| CCCCC(=C=CC[C@@H](O)c1cccc(OCCO)c1)C[C@@H](O)COCc1ccccc1 | -0.184 |
| [N-]=[N+]=NCc1ccccc1C[C@]1(C(=O)O)COC(c2ccc(OCCCO)cc2)=N1 | -0.614 |
| COC(=O)[C@]1(CO)N=C(c2ccc(OCCCO)cc2)O[C@@H]1c1ccccc1CN=[N+]=[N-] | -0.318 |
| COc1ccc(NN2C(C(O)c3cc(C(F)(F)F)cc(C(F)(F)F)c3)C=CC3C(=O)N(C4CCCCC4)C(=O)C32)cc1 (stereo not given) | 1.06 |
| CN(C)CCCC[C@@H]1NC(=O)[C@H]2C[C@@H](C(=O)NCc3ccc(F)cc3)[C@@H](c3ccc(O)cc3)N2C1=O | 0.719 |

| SMILES | composite z-score |
| --- | --- |
| CCCC=C(CCC)[C@@H](NC(=O)c1ccccc1)c1ccc(C(=O)OC)cc1 | 0.997 |
| C=CCC(OC(C)=O)[C@@H]1[C@@H](N(Cc2cccc3ccccc23)C(=O)c2cccc3ccccc23)c2cc(OCCCO)ccc2N1C(=O)Cc1ccc2ccccc2c1 (stereo not given in full) | 0.002 |
| C=C(COC)/C(=C/C[C@@H](OC(C)=O)c1ccccc1OCCO)c1cc(C(=O)OC)ccc1OC | 0.455 |
| CO[C@H]1O[C@H](CO)[C@@H](OC(=O)Nc2ccc(C(F)(F)F)cc2)[C@H](OC(=O)Nc2ccccc2-c2ccccc2)[C@@H]1OC(=O)Nc1ccccc1-c1ccccc1 | 1.02 |
| CCOC(=O)C[C@H]1[C@H](OC(=O)c2ccc(-c3ccccc3)cc2)[C@@H](NC(=O)CC(C)C)c2cc(OCCCO)ccc2N1C(=O)Cc1ccc(OC)cc1 | -0.117 |
| CCOC(=O)C[C@H]1[C@H](OC(=O)c2cc3ccccc3oc2=O)[C@@H](NC(=O)C2CCCCC2)c2cc(OCCCO)ccc2N1C(=O)Cc1ccc(OC)cc1 | 0.894 |
| N#Cc1ccc(C(O)C2C=CC3C(=O)NC(=O)C3N2Nc2ccccn2)cc1 (stereo not given) | -0.124 |
| O=C1C2C=CC(C(O)c3cccs3)N(Nc3ccccc3)C2C(=O)N1c1ccccc1 (stereo not given) | 0.365 |
| COC(=O)[C@@]1(Cc2ccc(OC)cc2)[C@H]2c3cc(C(=O)N4CCCC4)n(CCc4ccc(OC)c(Br)c4)c3C[C@H]2CN1C(=O)c1ccccc1 | -0.0445 |
| CO[C@H]1O[C@H](CO)[C@@H](OC(=O)Nc2ccc(C(F)(F)F)cc2)[C@H](OC(=O)Nc2ccccc2-c2ccccc2)[C@H]1OC(=O)Nc1ccccc1-c1ccccc1 | 1.06 |
| CCOC(=O)C1=C(C(=O)OCC)N(S(=O)(=O)CC[Si](C)(C)C)[C@H](c2ccccc2)CC1 | 1.07 |
| CC(C)C(=C=CC[C@@H](O)c1ccccc1OCCO)C[C@@H](O)c1cc(Cl)cc(Cl)c1O | 1.09 |
| COc1ccc(C#Cc2ccc3c(c2)[C@]2(C(=O)N3)[C@H](C(=O)Nc3nc4ccccc4s3)[C@H]3C(=O)O[C@H](c4ccccc4)[C@H](c4ccccc4)N3[C@@H]2c2ccc(OCCO)cc2)cc1 | 1.1 |
| CC(=O)n1cc(C(O)C2C=CC3C(=O)N(c4ccccc4)C(=O)C3N2Nc2ccccc2F)c2ccccc21 (stereo not given) | -0.382 |
| COCCOC(=O)N1C(=O)[C@@]2(c3cc(C#CC4(O)CCCCCC4)ccc31)[C@H](c1ccc(OCCO)cc1)N1[C@H](c3ccccc3)[C@H](c3ccccc3)OC(=O)[C@H]1[C@@H]2C(N)=O | 1.06 |
| COc1cc2c(cc1O)C(c1ccc(CN3CCCC3)cc1)N(Cc1ccc([N+](=O)[O-])o1)CC2 (stereo not given) | 0.577 |
| COc1ccc(CCNC(=O)[C@@]2(C)c3ccccc3C(=O)N(Cc3cc(C(F)(F)F)cc(C(F)(F)F)c3)[C@H]2c2ccc(CO)cc2)cc1 | 0.0336 |
